The source made the active and inactive calls. How the source made its calls: active means hit-call score of the fitted dose curve at least 0.9, where 1 is the maximum; inactive means score below 0.9.

Hepatocyte nuclear factor 6 (Homo sapiens), sequence (Q9UBC0 whole entry, looked up, the tested form may be a part): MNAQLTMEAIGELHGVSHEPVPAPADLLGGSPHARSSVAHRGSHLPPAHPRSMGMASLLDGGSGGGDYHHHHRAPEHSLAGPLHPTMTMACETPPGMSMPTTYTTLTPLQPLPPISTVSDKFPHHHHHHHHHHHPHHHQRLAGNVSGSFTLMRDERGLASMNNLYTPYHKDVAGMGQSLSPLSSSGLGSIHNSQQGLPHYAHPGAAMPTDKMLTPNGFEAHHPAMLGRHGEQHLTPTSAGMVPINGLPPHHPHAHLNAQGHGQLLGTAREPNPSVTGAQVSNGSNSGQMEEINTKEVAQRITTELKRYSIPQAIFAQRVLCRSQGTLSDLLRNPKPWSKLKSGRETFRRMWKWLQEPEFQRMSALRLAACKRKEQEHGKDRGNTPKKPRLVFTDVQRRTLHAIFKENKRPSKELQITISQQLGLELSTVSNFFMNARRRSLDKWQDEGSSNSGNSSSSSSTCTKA

In one experiment the target is Hepatocyte nuclear factor 6 (Homo sapiens) (UniProt Q9UBC0). Nature of the experiment: ATG_HNF6_CIS: Attagene CIS-FACTORIAL HepG2 Assay for human Hepatocyte Nuclear Factor 6 (HNF6) (AID 2282952). Particulars: HepG2 Attagene cis-factorial HNF6 reporter transcription; actives raise or lower the signal. In a few lines:
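Readout: fluorescent reporter-transcript fragments resolved by capillary electrophoresis after RT-PCR, reflecting endogenous factor activity in transfected HepG2. Exposure 24 h. Gain or loss of signal fitted bidirectionally against DMSO.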
In the case of `CCO/C=C1\N=C(c2ccccc2)OC1=O`, the result was inactive.
As for `COc1ccc(CCO)cc1`, the molecule was classed as inactive.
As for `C#CC(C)N(C)C(=O)Nc1ccc(Cl)cc1` (stereo not drawn), the molecule was classed as inactive.
Consider `FC(F)(F)COCC(F)(F)F`, for which the result was inactive.
As to `O=C(Nc1ccc2c(O)c(N=Nc3ccc(N=Nc4ccc(S(=O)(=O)O)cc4)cc3)c(S(=O)(=O)O)cc2c1)c1ccccc1`, the outcome was inactive.
On the same count and under the same terms, next, `C=C(C)C(=O)OCCOCCOCCOC(=O)C(=C)C`: “inactive”; `[Cl][Au]([Cl])[Cl]`: “inactive”.

For another experiment, the target named is Heat shock factor protein 1 (Homo sapiens) (UniProt Q00613). Nature of the experiment: ATG_HSE_CIS: Attagene CIS-FACTORIAL HepG2 Assay for human Heat Shock Transcription Factor 1 (HSE) (AID 2282953). Particulars: HepG2 HSE cis-reporter, Attagene RNA transcription; actives raise or lower the signal. The method, boiled down: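 Cells were transfected with cis-element-driven reporter constructs, dosed for 24 h, then total RNA was reverse-transcribed and reporter cDNA amplified, FAM-labelled and digested with HpaI. Fragments were resolved by capillary electrophoresis; gain or loss was fitted against DMSO.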
Heat shock factor protein 1 (Homo sapiens), sequence (Q00613 whole entry, looked up, the tested form may be a part): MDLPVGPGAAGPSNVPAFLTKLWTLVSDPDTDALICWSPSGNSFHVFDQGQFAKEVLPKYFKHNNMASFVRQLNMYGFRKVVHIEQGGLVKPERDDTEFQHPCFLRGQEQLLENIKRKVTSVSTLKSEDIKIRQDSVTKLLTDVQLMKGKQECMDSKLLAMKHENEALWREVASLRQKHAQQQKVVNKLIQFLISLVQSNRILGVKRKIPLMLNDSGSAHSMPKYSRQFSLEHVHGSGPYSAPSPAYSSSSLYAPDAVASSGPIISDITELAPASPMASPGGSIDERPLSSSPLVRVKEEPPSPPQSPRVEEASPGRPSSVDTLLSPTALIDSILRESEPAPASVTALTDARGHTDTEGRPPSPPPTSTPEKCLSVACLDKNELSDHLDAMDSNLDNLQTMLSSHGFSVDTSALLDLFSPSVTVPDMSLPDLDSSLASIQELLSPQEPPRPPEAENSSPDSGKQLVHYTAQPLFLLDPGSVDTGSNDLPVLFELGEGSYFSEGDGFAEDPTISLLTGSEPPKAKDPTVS
For `CCCC(O)C(O)CO` (stereo not drawn), the call was inactive.
Turning to `NCCNc1cccc2ccccc12`, the outcome was inactive.
A word on the AC50: it is the midpoint of the concentration-response curve, whichever way the signal moves. For `C=C(C#N)C(=O)OCC`, the AC50 is 144 µM (active).
Consider `CC(C)=CCCC(C)CC(=O)O` (stereo not drawn), for which the molecule was classed as inactive.
As for `Nc1ccc(NCCO)c([N+](=O)[O-])c1`, the result was inactive.
With `CCOC(=O)c1ccc(N)cc1`, the AC50 was 25.7 µM (active).
Regarding `Oc1ccc2cc(SSc3ccc4cc(O)ccc4c3)ccc2c1`, the AC50 was 78.1 µM (active).
With `CC1=CC[C@@]23C[C@@H]1C(C)(C)[C@@H]2CC[C@H]3C`, the outcome was inactive.
Turning to `C=C(C)CNCC`, the outcome was inactive.
On to `CC(=O)NCCO`, for which the molecule was called inactive.
For `CC(C)(N=C=O)c1cccc(C(C)(C)N=C=O)c1`, the outcome was inactive.
Consider `COC(=O)c1ccc(C)cc1C1=NC(C)(C(C)C)C(=O)N1` (stereo not drawn) (tested in a mixture with another compound), for which the outcome was inactive.
Consider `CN1C(=O)c2ccccc2C1=O`, for which the result was inactive.
Still for that read-out and setting: the same measure for `OCCCCC(O)CO` (stereo not drawn): “inactive”.
The same measure, in the same setting: the same measure for `CCCCCCCCCCCC(=O)OC[C@@H](O)[C@H]1OC[C@H](O)[C@H]1O`: “inactive”.
On to `CN(c1nccc(=O)[nH]1)C1CCN(c2nc3ccccc3n2Cc2ccc(F)cc2)CC1`, for which the molecule was classed as inactive.
As to `C[C@H](CCC(=O)NCC(=O)O)[C@H]1CC[C@H]2[C@@H]3[C@H](O)C[C@@H]4C[C@H](O)CC[C@]4(C)[C@H]3C[C@H](O)[C@]12C`, the outcome was inactive.
On to `CC(C=O)Cc1ccc(C(C)(C)C)cc1` (stereo not drawn), for which the molecule was classed as inactive.
On to `CN1CCOCC1`, for which the outcome was inactive.
Consider `c1ccc(CN(Cc2ccccc2)Cc2ccccc2)cc1`, for which the molecule was called inactive.
On to `CCCC(=O)c1ccccc1`, for which the molecule was called inactive.
`CCCCCCC(=O)c1ccccc1`: the molecule was classed as inactive.
`O=C1OC(=O)c2c(Cl)c(Cl)c(Cl)c(Cl)c21`: the molecule was called inactive.
As for `CCCCSCCCC`, the molecule was called inactive.
As for `C=C(CC(=O)O)C(=O)O`, the molecule was called inactive.
Still for that read-out and setting: the same measure for `C=CCOC(=O)CCCCCC`: “inactive”.
Take `OC[C@H]1O[C@@H]2O[C@H]3[C@H](O)[C@@H](O)[C@@H](O[C@H]4[C@H](O)[C@@H](O)[C@@H](O[C@H]5[C@H](O)[C@@H](O)[C@@H](O[C@H]6[C@H](O)[C@@H](O)[C@@H](O[C@H]7[C@H](O)[C@@H](O)[C@@H](O[C@H]8[C@H](O)[C@@H](O)[C@@H](O[C@H]9[C@H](O)[C@@H](O)[C@@H](O[C@H]1[C@H](O)[C@H]2O)O[C@@H]9CO)O[C@@H]8CO)O[C@@H]7CO)O[C@@H]6CO)O[C@@H]5CO)O[C@@H]4CO)O[C@@H]3CO`: the call was inactive.
As to `CCO/C=C1\N=C(c2ccccc2)OC1=O`, the molecule was called inactive.
The same measure, in the same setting: the same measure for `C#CC(C)N(C)C(=O)Nc1ccc(Cl)cc1` (stereo not drawn): “inactive”.
The same measure, in the same setting: the same measure for `FC(F)(F)COCC(F)(F)F`: “inactive”; for `O=C(Nc1ccc2c(O)c(N=Nc3ccc(N=Nc4ccc(S(=O)(=O)O)cc4)cc3)c(S(=O)(=O)O)cc2c1)c1ccccc1`: “inactive”.
Take `C=C(C)C(=O)OCCOCCOCCOC(=O)C(=C)C`: the molecule was called inactive.
Consider `[Cl][Au]([Cl])[Cl]`, for which the molecule was classed as inactive.

Tested on in the next experiment: not listed separately
The experiment in a line: ATG_MRE_CIS: Attagene CIS-FACTORIAL HepG2 Assay for human Metal Responsive Element (MRE) (AID 2282954). Particulars: HepG2 MRE cis-reporter transcription, Attagene multiplex; actives raise or lower the signal. In a few lines:
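Readout: capillary electrophoresis of 6-FAM-labelled, HpaI-digested RT-PCR reporter products. System: HepG2 cells carrying transient multiplexed cis reporters, dosed 24 h. Analysis: bidirectional fit, DMSO baseline.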
Take `CCCC(O)C(O)CO` (stereo not drawn): the result was inactive.
Turning to `COCCc1ccc(OCC(O)CNC(C)C)cc1` (stereo not drawn), the result was inactive.
Regarding `NCCNc1cccc2ccccc12`, the AC50 is 156 µM (active).
With `C=C(C#N)C(=O)OCC`, the molecule was classed as inactive.
In the case of `CC(C)=CCCC(C)CC(=O)O` (stereo not drawn), the outcome was inactive.
As for `Cc1c(OCC(F)(F)F)ccnc1CS(=O)c1nc2ccccc2[nH]1` (stereo not drawn), the AC50 was 73.1 µM (active).
Turning to `Nc1ccc(NCCO)c([N+](=O)[O-])c1`, the molecule was classed as inactive.
`CCOC(=O)c1ccc(N)cc1`: the call was inactive.
In the case of `Oc1ccc2cc(SSc3ccc4cc(O)ccc4c3)ccc2c1`, the AC50 is 34.8 µM (active).
With `CC1=CC[C@@]23C[C@@H]1C(C)(C)[C@@H]2CC[C@H]3C`, the result was inactive.
Regarding `C=C(C)CNCC`, the molecule was classed as inactive.
In the case of `CC(=O)NCCO`, the outcome was inactive.
`CC(C)(N=C=O)c1cccc(C(C)(C)N=C=O)c1`: the result was inactive.
On the same count and under the same terms, next, `COC(=O)c1ccc(C)cc1C1=NC(C)(C(C)C)C(=O)N1` (stereo not drawn) (tested in a mixture with another compound): “inactive”; `CN1C(=O)c2ccccc2C1=O`: “inactive”; `OCCCCC(O)CO` (stereo not drawn): “inactive”.
For the molecule `CCCCCCCCCCCC(=O)OC[C@@H](O)[C@H]1OC[C@H](O)[C@H]1O`, the call was inactive.
`CN(c1nccc(=O)[nH]1)C1CCN(c2nc3ccccc3n2Cc2ccc(F)cc2)CC1`: the AC50 is 26.7 µM (active).
As for `CCCCCC(C)=O`, the result was inactive.
`C[C@H](CCC(=O)NCC(=O)O)[C@H]1CC[C@H]2[C@@H]3[C@H](O)C[C@@H]4C[C@H](O)CC[C@]4(C)[C@H]3C[C@H](O)[C@]12C`: the molecule was classed as inactive.
On to `CC(C=O)Cc1ccc(C(C)(C)C)cc1` (stereo not drawn), for which the molecule was classed as inactive.
For `CN1CCOCC1`, the outcome was inactive.
As to `c1ccc(CN(Cc2ccccc2)Cc2ccccc2)cc1`, the molecule was classed as inactive.
Turning to `CC/C=C\CC/C=C/CO`, the molecule was classed as inactive.
`CCCC(=O)c1ccccc1`: the molecule was classed as inactive.
Same read-out and setting: the same measure for `CCCCCCC(=O)c1ccccc1`: “inactive”.
Same read-out and setting: next, `O=C1OC(=O)c2c(Cl)c(Cl)c(Cl)c(Cl)c21`: “inactive”; `CCCCSCCCC`: “inactive”; `C=C(CC(=O)O)C(=O)O`: “inactive”.
In the case of `C=CCOC(=O)CCCCCC`, the result was inactive.
`OC[C@H]1O[C@@H]2O[C@H]3[C@H](O)[C@@H](O)[C@@H](O[C@H]4[C@H](O)[C@@H](O)[C@@H](O[C@H]5[C@H](O)[C@@H](O)[C@@H](O[C@H]6[C@H](O)[C@@H](O)[C@@H](O[C@H]7[C@H](O)[C@@H](O)[C@@H](O[C@H]8[C@H](O)[C@@H](O)[C@@H](O[C@H]9[C@H](O)[C@@H](O)[C@@H](O[C@H]1[C@H](O)[C@H]2O)O[C@@H]9CO)O[C@@H]8CO)O[C@@H]7CO)O[C@@H]6CO)O[C@@H]5CO)O[C@@H]4CO)O[C@@H]3CO`: the result was inactive.
On the same count and under the same terms, next, `CCO/C=C1\N=C(c2ccccc2)OC1=O`: “inactive”.
On the same count and under the same terms, next, `COc1ccc(CCO)cc1`: “inactive”.
Turning to `C#CC(C)N(C)C(=O)Nc1ccc(Cl)cc1` (stereo not drawn), the result was inactive.
Take `FC(F)(F)COCC(F)(F)F`: the molecule was classed as inactive.
In the case of `O=C(Nc1ccc2c(O)c(N=Nc3ccc(N=Nc4ccc(S(=O)(=O)O)cc4)cc3)c(S(=O)(=O)O)cc2c1)c1ccccc1`, the outcome was inactive.
Turning to `C=C(C)C(=O)OCCOCCOCCOC(=O)C(=C)C`, the result was inactive.
In the case of `[Cl][Au]([Cl])[Cl]`, the call was inactive.

These data come from PubChem BioAssay (EPA / NIEHS).
